Bioassay records as filed in PubChem BioAssay.
Peg3 imprint: qHTS Assay for Compounds that Induce Erasure of Genomic Imprints | mouse ES Peg3-LacZ reporter, beta-gal luminescence, 40 h | Potency, µM (highest dose often 60.7 µM), inactives show at the highest dose activity change, positive = activation, hits mostly activators | 110,000 compounds, 0.02% hits | AID 1948, 2009
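Gelatin-coated wells received 300 freshly trypsinized female ES cells with a Peg3LacZ-Neo reporter on the maternal allele, then incubated 40 hours at 37C. BetaGlo was added for 5 minutes at room temperature before a single luminescence read.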
Tau fil binding: qHTS Assay for Tau Filament Binding. recombinant tau filaments, thioflavin S fluorescence, 15 h; filaments grown with octadecylsulfate alongside compound. Potency, µM (highest dose often 57.1 µM), without a hit: at the highest dose activity change, negative = inhibition. 71,000 compounds, 2% hits;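 also: % is scaled to controls: 0 for no effect and ±100 for the full control effect; actives lower thioflavin S fluorescence by blocking filaments or displacing dye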
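Tau 2 uM in ThS buffer dispensed; compound added; 60 uM ODS added (finals 1 uM tau, 30 uM ODS); 15 h 37 C; fluor ex450/em510.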
p53ts 32C kill: qHTS Screen for Compounds that Selectively Target Cancer Cells with p53 Mutations: Cytotoxicity of p53ts Cells at the Permissive Temperature. H1299-p53A138V at 32C, ATP luminescence viability, 24 h. Potency, µM (highest dose often 46.1 µM), for the others: top-dose activity change, negative = cytotoxicity, most hits filed as cytotoxic. 130,000 compounds, 0.93% hits;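 also: 0% = DMSO and -100% = full killing by reference compound; nearly all actives have a fitted effect of over 55% in size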
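ATP-content luminescence (ATPlite) read-out after 24 h compound exposure at 32C in H1299-p53A138V cells (600/well). Tested up to 46 uM. Normalized to DMSO (0%) and 100 uM tamoxifen (100% killing); Hill-fit AC50.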
p53ts 39C kill: qHTS Screen for Compounds that Selectively Target Cancer Cells with p53 Mutations: Cytotoxicity of p53ts Cells at the Nonpermissive Temperature | H1299-p53A138V viability at 39C, ATP luminescence, 24 h | Potency, µM (top dose mostly 46.1 µM), for the others: top-dose activity change, negative = cell killing, usual class: cytotoxic | 130,000 compounds, 1.5% hits | AID 902, 2007; also: % is scaled to controls: 0 for no effect and ±100 for the full control effect; nearly all actives have a fitted effect of over 55% in size
FLuc inh: qHTS Assay for Inhibitors of Firefly Luciferase. purified firefly luciferase, luminescence, 8 min. Potency, µM (titrated, usually from 57.1 µM), inactives show top-dose activity change, negative = inhibition, most hits filed as inhibitors. 72,000 compounds, 2.2% hits; also: % is scaled to controls: 0 for no effect and ±100 for the full control effect; nearly all actives have a fitted effect of over 40% in size
Target sequence (P08659 whole entry, looked up): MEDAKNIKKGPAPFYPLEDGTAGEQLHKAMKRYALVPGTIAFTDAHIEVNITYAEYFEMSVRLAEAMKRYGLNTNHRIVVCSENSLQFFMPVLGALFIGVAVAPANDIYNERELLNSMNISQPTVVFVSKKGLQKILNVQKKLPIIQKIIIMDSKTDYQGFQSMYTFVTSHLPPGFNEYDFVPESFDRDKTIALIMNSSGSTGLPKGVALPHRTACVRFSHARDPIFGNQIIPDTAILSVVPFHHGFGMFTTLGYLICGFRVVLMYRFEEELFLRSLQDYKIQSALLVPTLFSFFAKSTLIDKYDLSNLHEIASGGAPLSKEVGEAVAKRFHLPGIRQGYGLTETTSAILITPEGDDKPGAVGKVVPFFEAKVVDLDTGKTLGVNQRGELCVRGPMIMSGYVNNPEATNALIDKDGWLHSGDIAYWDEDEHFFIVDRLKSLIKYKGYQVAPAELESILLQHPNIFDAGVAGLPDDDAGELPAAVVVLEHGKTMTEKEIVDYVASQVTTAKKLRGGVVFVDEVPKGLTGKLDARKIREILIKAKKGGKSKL
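Firefly luciferase (PKLight detection mix) with 10 uM ATP in pH 7.2 imidazole buffer (KCl, MgCl2, Tween 20, BSA). Compounds tested across a concentration series (qHTS). Luminescence read after 8 min at ambient temperature.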
* = called active by the depositor; [ ] = dose if it differs, or a comment. Hits are enriched below; roughly 3.4% of the tested compounds scored in any of these assays. Calls follow the shape of the dose curve; as a rule, active = well fitted curve in the direction sought with a large enough effect; inconclusive = small, poorly fitted or top-dose-only effect, or another doubt; inactive = no such curve, though single readings can be large; an effect the other way counts as inactive or inconclusive. Potency is read from the fitted curve at half-maximal effect.

Screening COc1ccc(-c2nc3cc(NC(=O)Cc4ccc(Cl)cc4)ccc3o2)cc1OC returned Peg3 imprint -21%[10.9 µM], p53ts 32C kill 10µM* and p53ts 39C kill 7.9µM*.
`CN1CCN(c2ncc3nc(-c4cccs4)c(=O)n(Cc4ccc(F)cc4)c3n2)CC1` gave Peg3 imprint -22%, Tau fil binding inactive, p53ts 32C kill -25%, p53ts 39C kill -30% and FLuc inh -1%[11.4 µM].
For CCS(=O)(=O)c1ncc(Cl)c(C(=O)N2CCN(c3cccc(Cl)c3)CC2)n1 the results were Peg3 imprint -38%[10.9 µM], p53ts 32C kill 13µM* and p53ts 39C kill 2.5µM*.
For COc1ccc(-c2cc(C(F)(F)F)nc(SCC(=O)Nc3ccc(C(C)=O)cc3)n2)cc1 the results were Peg3 imprint 5%[10.9 µM], p53ts 32C kill 0% and p53ts 39C kill -1%.
Screening O=C(Cn1cnc2onc(-c3ccc(F)cc3)c2c1=O)Nc1ccc(F)c(Cl)c1 returned Peg3 imprint 14%[10.9 µM], p53ts 32C kill -1% and p53ts 39C kill 13µM*.
Cc1ccc(C(C)C)c(OCC(=O)Nc2ccc(-c3nc4ncccc4o3)cc2C)c1 was read as Peg3 imprint 2%[10.9 µM], p53ts 32C kill -2% and p53ts 39C kill -11%.
CCOC(=O)C1CCC(CN(Cc2ccc(OC)cc2)S(=O)(=O)c2ccc(C)cc2)CC1 (configuration not stated) was read as Peg3 imprint -10%[10.9 µM], p53ts 32C kill 0% and p53ts 39C kill -22%.
`Cc1cc(C)c(NC(=O)Cn2c(=O)n(Cc3ccc4c(c3)OCO4)c(=O)c3ccccc32)c(C)c1` gave Peg3 imprint 2%[10.9 µM], p53ts 32C kill 15% and p53ts 39C kill 9%.
`CCCN1CCN(CCCNC(=O)C2CCCN(c3nc4ccc(OCC)cc4s3)C2)CC1` (configuration not stated) gave Peg3 imprint -22%, Tau fil binding 62%, p53ts 32C kill inconclusive, p53ts 39C kill inconclusive and FLuc inh 7.9µM*.
`CCC1(C)Nc2ccccc2C(=O)N1O` (configuration not stated) gave Peg3 imprint -20%, Tau fil binding -6%, p53ts 32C kill -11%, p53ts 39C kill -16% and FLuc inh 3%.
`COc1ccc(S(=O)(=O)N2CCCCC2)cc1C(=O)Nc1cccc(C(F)(F)F)c1` gave Peg3 imprint -8%[10.9 µM], p53ts 32C kill 21% and p53ts 39C kill -19%.
For O=C(COC(=O)c1cccs1)c1ccc2ccccc2c1 the results were p53ts 32C kill -12% and p53ts 39C kill -2%.
For CCOC(=O)C1=C(CN2CCN(c3ccc(OC)cc3)CC2)NC(=O)NC1c1ccc(OC)cc1 (configuration not stated) the results were p53ts 32C kill 7%.
`COc1ccc(CC(=O)NCc2nc3cccnc3n2Cc2ccccc2)cc1` gave Peg3 imprint -7%[10.9 µM], p53ts 32C kill -7% and p53ts 39C kill -1%.
`Cn1nc(C(=O)Nc2sccc2C(N)=O)ccc1=O` gave Peg3 imprint -23%, Tau fil binding 25µM*, p53ts 32C kill 2%, p53ts 39C kill -3% and FLuc inh -4%.
For N=c1n(CCN2CCCCC2)c2ccccc2n1CC(O)COc1ccc(Cl)cc1Cl (configuration not stated) the results were Peg3 imprint -15%[10.9 µM], p53ts 32C kill 22µM* and p53ts 39C kill 3.2µM*.
For O=S(=O)(Nc1cccc(-c2ccc(N3CCCCC3)nn2)c1)c1cccs1 the results were Peg3 imprint -12%[10.9 µM], p53ts 32C kill 10µM* and p53ts 39C kill 6.3µM*.
Screening COc1ccc(-c2cc(C(N)=O)nc(N3CCCCCC3)n2)cc1 returned Peg3 imprint -89%, Tau fil binding 5%, p53ts 32C kill 7.9µM*, p53ts 39C kill 10µM* and FLuc inh 7.9µM*.
Screening Cc1ccc(Cl)cc1N1CCN(S(=O)(=O)c2ccc3c(c2)CCN3C(=O)C2CCC2)CC1 returned Peg3 imprint -5%[10.9 µM], p53ts 32C kill 9% and p53ts 39C kill 20%.
For O=C(Nc1ccc2c(c1)OCCO2)c1c(F)cccc1F the results were Peg3 imprint -56%, Tau fil binding 0%, p53ts 32C kill inconclusive, p53ts 39C kill inconclusive and FLuc inh 13µM*.
`COc1ccc(NC(=O)CCCS(=O)(=O)c2nc(-c3ccc(OC)c(OC)c3)cc(C(F)(F)F)n2)cc1OC` gave Peg3 imprint -34%[10.9 µM], p53ts 32C kill inconclusive and p53ts 39C kill 2.5µM*.
For CCC(=O)n1nc(-c2ccco2)nc1SCc1ccccc1 the results were Peg3 imprint -7%, Tau fil binding -3%, p53ts 32C kill inconclusive, p53ts 39C kill inconclusive and FLuc inh -10%.
`CCCCc1nn2c(=O)cc(CN(CC)c3ccccc3)nc2s1` gave Peg3 imprint 5%[10.9 µM], p53ts 32C kill 15% and p53ts 39C kill -6%.
Screening Nc1ccc(-c2cnc(-c3ccc(N)cc3)nc2)cc1 returned Peg3 imprint -25%, Tau fil binding -7%, p53ts 32C kill 10µM*, p53ts 39C kill 10µM* and FLuc inh 13µM*.
For O=c1c2ccccc2n(Cc2cccc(Cl)c2)c(=O)n1CCc1ccccc1 the results were Peg3 imprint -6%[10.9 µM], p53ts 32C kill 11% and p53ts 39C kill -18%.
Screening Cc1cc(NCCN2CCOCC2)n2ncc(-c3ccccc3)c2n1 returned Peg3 imprint 0%, Tau fil binding -14%, p53ts 32C kill -4%, p53ts 39C kill -7% and FLuc inh 20µM*.
For Cc1oc(-c2ccccc2Cl)nc1Cn1c(SCc2cccc(F)c2)nc2cccnc21 the results were p53ts 32C kill -5%.
